The text below walks through data of PubChem BioAssay (NCI).

Structures are written as SMILES. The panel holds about 83,000 compounds, 20% with a hit somewhere; the sample as a whole holds those more often.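 Interpretation: 100, growth as untreated; towards 0, rising growth inhibition; 0, no net growth; 0 to -100, cell death. Compounds scoring below 10 were considered active.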 Values without a mark were called inactive. Active and inactive are the calls of the source.

The experiment has as its system MDA-MB-468 breast. In words: NCI-60 one-dose screen, 48 h (100 = growth as untreated, 0 = no growth, -100 = all killed). Conditions: 10 µM unless noted.
`COc1ccc2[nH]c(-c3ccccc3)c(C=C(C#N)C#N)c2c1`: the growth is -4.84% (active).
For `COc1cc2nc(-c3ccc(C(F)(F)F)cc3)cc(OCCCN3CCCC3)c2cc1OC`, the growth was 43.8%.
The same measure for `C=CCn1c(C)nc2cc(Nc3nc(N4CCOCC4)nc4nc[nH]c34)ccc21`: 85.1%; for `N#Cc1nc(-c2ccc(Cl)cc2)cc(-c2ccc(Nc3nc(N4CCCCC4)nc(N4CCCCC4)n3)cc2)c1N`: 106%.
